Results reported in the supplement of paper PMC10849652.
About 7,900 targets were measured; listed, in parts, are those with a hit and a random draw of the rest. About 0.6% of all pairs of compound and target were hits.

Experiments:
Assay in all cases: log2 fold change, soluble protein after heating vs DMSO (PISA); higher = thermal stabilisation; K562 cells, 10 uM, 30 min; active = over 0.2 and 3.5 SD of the protein, either way, in both replicates (recomputed)
[1] = compound: COC1=CC=C(C=C1)CN2C=CC3=C2C=C(C=C3)C(=O)NO
In short: (§1)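 Soluble protein was defined as the supernatant after 21,000xg for 90 min. It came from K562 cells at 2×10^6 cells/mL given 10 μM compound for 30 min, heated in aliquots for 3 min across 48°C-58°C, pooled, and extracted in PBS with 0.5% NP-40 at 4°C, and was quantified by TMTpro 16plex LC-MS/MS with equalised channel sums. Thermal stability against control samples, from duplicates, is reported as log2 fold change.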

filanesib = compound: CON(C)C(=O)N1N=C(c2cc(F)ccc2F)S[C@@]1(CCCN)c1ccccc1 [filanesib]
In short: as §1

zotarolimus = compound: CO[C@H]1C[C@@H]2CC[C@@H](C)[C@@](O)(O2)C(=O)C(=O)N2CCCC[C@H]2C(=O)O[C@H]([C@H](C)C[C@@H]2CC[C@H](n3cnnn3)[C@H](OC)C2)CC(=O)[C@H](C)/C=C(\C)[C@@H](O)[C@@H](OC)C(=O)[C@H](C)C[C@H](C)/C=C/C=C/C=C/1C [zotarolimus]
In short: as §1

alisertib = compound: COc1cc(Nc2ncc3c(n2)-c2ccc(Cl)cc2C(c2c(F)cccc2OC)=NC3)ccc1C(=O)O [alisertib]
In short: as §1

[2] = compound: COc1cc2nc(-c3cc(F)ccc3O)nc(N[C@@H]3CNC[C@H]3C(C)(C)O)c2cc1OC
In short: as §1

gefitinib = compound: COc1cc2ncnc(Nc3ccc(F)c(Cl)c3)c2cc1OCCCN1CCOCC1 [gefitinib]
In short: as §1

[3] = compound: COc1cccc2cc(-c3nc([C@H]4CC[C@H](C(=O)O)CC4)n4ncnc(N)c34)[nH]c12
In short: as §1

lapatinib = compound: CS(=O)(=O)CCNCc1ccc(-c2ccc3ncnc(Nc4ccc(OCc5cccc(F)c5)c(Cl)c4)c3c2)o1 [lapatinib]
In short: as §1

[4] = compound: CS(=O)(=O)c1ccc(-c2cnc(N)c(C(=O)Nc3ccccc3)n2)cc1
In short: as §1

crizotinib = compound: C[C@@H](Oc1cc(-c2cnn(C3CCNCC3)c2)cnc1N)c1c(Cl)ccc(F)c1Cl [crizotinib]
In short: as §1

[5] = compound: C[C@@H]1COCCN1C2=NC(=NC(=C2)C3(CC3)S(=O)(=O)C)C4=C5C=CNC5=CC=C4
In short: as §1

[6] = compound: C[C@H](C1=CC=C(C=C1)C(=O)NC2=C3C=CNC3=NC=C2)N
In short: as §1

tozasertib = compound: Cc1cc(Nc2cc(N3CCN(C)CC3)nc(Sc3ccc(NC(=O)C4CC4)cc3)n2)n[nH]1 [tozasertib]
In short: as §1

doramapimod = compound: Cc1ccc(-n2nc(C(C)(C)C)cc2NC(=O)Nc2ccc(OCCN3CCOCC3)c3ccccc23)cc1 [doramapimod]
In short: as §1

ispinesib = compound: Cc1ccc(C(=O)N(CCCN)[C@@H](c2nc3cc(Cl)ccc3c(=O)n2Cc2ccccc2)C(C)C)cc1 [ispinesib]
In short: as §1

idasanutlin = compound: COc1cc(C(=O)O)ccc1NC(=O)[C@@H]1N[C@@H](CC(C)(C)C)[C@](C#N)(c2ccc(Cl)cc2F)[C@H]1c1cccc(Cl)c1F [idasanutlin]
In short: as §1

pictilisib = compound: CS(=O)(=O)N1CCN(Cc2cc3nc(-c4cccc5[nH]ncc45)nc(N4CCOCC4)c3s2)CC1 [pictilisib]
In short: as §1

duvelisib = compound: C[C@H](Nc1ncnc2nc[nH]c12)c1cc2cccc(Cl)c2c(=O)n1-c1ccccc1 [duvelisib]
In short: as §1

gandotinib = compound: Cc1cc(Nc2cc(CN3CCOCC3)c3nc(C)c(Cc4ccc(Cl)cc4F)n3n2)n[nH]1 [gandotinib]
In short: as §1

[7] = compound: Cc1cc(SCc2sc(-c3ccc(C(F)(F)F)cc3)nc2C)ccc1OCC(=O)O
In short: as §1

Measured: log2 fold change

CCDC57 (UniProt Q2TAC2)
inactive: [1] 0.006 | filanesib 0.01 | zotarolimus -0.081 | alisertib 0.013 | [2] -0.008 | gefitinib 0.009 | [3] 0.063 | lapatinib 0.07 | [4] -0.026 | crizotinib 0.06 | [5] 0.065 | [6] 0.139 | tozasertib 0.04 | doramapimod -0.035 | ispinesib -0.034

CDK8 (UniProt P49336)
active: doramapimod 0.425
inactive: [1] 0.03 | filanesib 0.008 | zotarolimus -0.044 | idasanutlin -0.136 | alisertib -0.137 | [2] -0.105 | [3] -0.005 | lapatinib -0.047 | pictilisib 0.038 | [4] -0.049 | crizotinib -0.029 | [5] 0.033 | [6] 0.248 | duvelisib -0.071 | gandotinib -0.13 | tozasertib -0.199 | [7] 0.155 | ispinesib 0.031

CASP9 (UniProt P55211)
inactive: [1] 0.095 | filanesib 0.169 | zotarolimus -0.043 | idasanutlin -0.008 | [2] 0.02 | gefitinib 0.146 | lapatinib -0.034 | pictilisib -0.019 | [4] 0.088 | crizotinib 0.002 | [5] 0.014 | [6] 0.014 | duvelisib 0.104 | gandotinib -0.152 | tozasertib 0.138 | [7] 0.064 | doramapimod 0.05 | ispinesib 0.037

COX17 (UniProt Q14061)
Chain of UniProt Q14061 (Q14061 whole entry, looked up): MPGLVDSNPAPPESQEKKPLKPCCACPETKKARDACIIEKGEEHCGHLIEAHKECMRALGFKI
inactive: [1] 0.183 | filanesib -0.059 | zotarolimus 0.034 | idasanutlin 0.059 | alisertib -0.112 | gefitinib -0.055 | [3] 0.02 | pictilisib 0.092 | [4] 0.026 | crizotinib 0.164 | [5] 0.206 | [6] -0.072 | duvelisib 0.256 | gandotinib -0.11 | tozasertib 0.005 | [7] -0.021 | doramapimod -0.037 | ispinesib 0.137

CENPE (UniProt Q02224)
inactive: [1] -0.355 | filanesib 0.445 | zotarolimus 0.288 | idasanutlin -0.407 | [2] -0.068 | lapatinib 0.024 | pictilisib 0.048 | [4] 0.231 | crizotinib -0.018 | [6] -0.908 | duvelisib -0.563 | gandotinib 0.052 | tozasertib -0.155 | [7] 0.24 | doramapimod 0.108 | ispinesib -0.321

C6orf120 (UniProt Q7Z4R8)
inactive: [1] 0.003 | filanesib -0.053 | [2] -0.135 | gefitinib -0.008 | lapatinib -0.114 | [4] 0.069 | crizotinib -0.04 | duvelisib -0.052 | tozasertib -0.032 | [7] 0.113 | doramapimod 0.134 | ispinesib -0.07

CLINT1 isoform 3 (UniProt Q14677)
Chain of UniProt Q14677 (Q14677 whole entry, looked up): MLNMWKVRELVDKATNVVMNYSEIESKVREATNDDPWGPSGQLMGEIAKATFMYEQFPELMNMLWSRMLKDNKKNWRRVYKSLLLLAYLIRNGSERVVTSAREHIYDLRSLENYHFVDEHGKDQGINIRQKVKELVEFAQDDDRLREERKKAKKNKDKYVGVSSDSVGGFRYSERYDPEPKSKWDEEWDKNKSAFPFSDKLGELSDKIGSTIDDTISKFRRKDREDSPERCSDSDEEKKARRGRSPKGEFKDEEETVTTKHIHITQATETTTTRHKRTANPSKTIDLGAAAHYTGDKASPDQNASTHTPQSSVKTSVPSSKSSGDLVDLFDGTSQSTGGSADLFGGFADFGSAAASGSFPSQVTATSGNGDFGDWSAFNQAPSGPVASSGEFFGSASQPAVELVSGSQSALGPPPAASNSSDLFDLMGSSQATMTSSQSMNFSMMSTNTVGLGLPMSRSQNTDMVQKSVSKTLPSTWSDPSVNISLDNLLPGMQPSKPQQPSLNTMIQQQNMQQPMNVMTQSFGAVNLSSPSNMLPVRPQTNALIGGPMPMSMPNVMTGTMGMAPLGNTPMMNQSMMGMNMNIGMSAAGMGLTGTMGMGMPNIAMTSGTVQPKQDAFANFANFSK
inactive: [1] -0.159 | filanesib 0.155 | zotarolimus -0.031 | idasanutlin 0 | alisertib -0.105 | [2] 0.074 | gefitinib 0.148 | [3] -0.041 | lapatinib 0.014 | [4] -0.019 | crizotinib 0.02 | [6] 0.159 | duvelisib -0.029 | gandotinib 0.047 | tozasertib -0.025 | [7] -0.097 | doramapimod 0.012 | ispinesib -0.001

CDK16 isoform 2 (UniProt Q00536)
Chain of UniProt Q00536 (Q00536 whole entry, looked up): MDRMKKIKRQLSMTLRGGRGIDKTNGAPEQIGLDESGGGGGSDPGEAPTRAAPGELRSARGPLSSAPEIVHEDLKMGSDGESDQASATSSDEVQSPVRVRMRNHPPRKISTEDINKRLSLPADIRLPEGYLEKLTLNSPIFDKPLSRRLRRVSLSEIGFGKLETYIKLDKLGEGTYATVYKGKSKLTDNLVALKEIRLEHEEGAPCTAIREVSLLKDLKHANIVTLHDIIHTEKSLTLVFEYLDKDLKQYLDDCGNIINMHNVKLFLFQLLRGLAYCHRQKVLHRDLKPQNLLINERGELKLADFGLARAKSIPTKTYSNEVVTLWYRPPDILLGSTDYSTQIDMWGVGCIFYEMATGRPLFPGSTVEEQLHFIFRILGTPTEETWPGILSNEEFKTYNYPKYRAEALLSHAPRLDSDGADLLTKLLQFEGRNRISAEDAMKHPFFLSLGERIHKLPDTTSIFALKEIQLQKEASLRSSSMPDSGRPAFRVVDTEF
active: gandotinib 0.436
inactive: [1] 0.029 | filanesib 0.021 | zotarolimus -0.028 | idasanutlin -0.036 | alisertib 0.02 | [2] 0.252 | gefitinib -0.086 | [3] 0.037 | lapatinib 0.002 | [4] 0.03 | crizotinib -0.036 | [5] 0.06 | [6] -0.07 | duvelisib 0.058 | [7] 0.096 | doramapimod -0.022 | ispinesib -0.046

COPS3 isoform 2 (UniProt Q9UNS2)
inactive: [1] -0.144 | filanesib 0.157 | idasanutlin 0.138 | alisertib -0.008 | [2] 0.321 | gefitinib 0.005 | [3] 0.083 | lapatinib -0.211 | pictilisib 0.128 | [4] 0.054 | crizotinib 0.046 | [5] 0.116 | gandotinib -0.084 | tozasertib -0.165 | doramapimod 0.028 | ispinesib -0.371

C15orf41 (UniProt Q9Y2V0)
inactive: [1] -0.057 | filanesib -0.021 | zotarolimus -0.096 | idasanutlin -0.023 | [2] 0.011 | lapatinib -0.018 | pictilisib 0.047 | [4] 0.057 | crizotinib -0.01 | [5] 0.074 | [6] 0.023 | duvelisib 0.003 | gandotinib -0.027 | tozasertib 0.1 | [7] -0.004 | doramapimod 0.08 | ispinesib -0.2

CASP8 isoform 9 (UniProt Q14790)
Chain of UniProt Q14790 (Q14790 whole entry, looked up): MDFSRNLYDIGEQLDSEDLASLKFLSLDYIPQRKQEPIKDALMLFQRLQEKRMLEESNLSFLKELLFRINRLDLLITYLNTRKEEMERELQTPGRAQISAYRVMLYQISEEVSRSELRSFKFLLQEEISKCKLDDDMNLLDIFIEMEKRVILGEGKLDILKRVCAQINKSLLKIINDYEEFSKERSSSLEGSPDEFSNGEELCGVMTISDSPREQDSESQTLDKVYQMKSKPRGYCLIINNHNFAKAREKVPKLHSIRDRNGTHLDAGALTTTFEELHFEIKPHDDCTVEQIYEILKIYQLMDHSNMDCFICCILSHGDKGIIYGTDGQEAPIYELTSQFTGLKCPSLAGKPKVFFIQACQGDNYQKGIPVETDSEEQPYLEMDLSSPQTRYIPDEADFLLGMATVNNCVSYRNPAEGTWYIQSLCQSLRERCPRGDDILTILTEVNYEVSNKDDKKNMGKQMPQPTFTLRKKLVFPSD
inactive: [1] -0.087 | filanesib -0.017 | idasanutlin -0.086 | alisertib -0.107 | [2] 0.023 | gefitinib -0.153 | [3] 0.044 | lapatinib -0.028 | pictilisib 0.127 | [4] 0.007 | crizotinib -0.02 | [5] -0.013 | duvelisib 0.104 | gandotinib -0.07 | tozasertib 0.181 | [7] -0.007 | doramapimod 0.072 | ispinesib -0.151

CCNC (UniProt P24863)
Chain of UniProt P24863 (P24863 whole entry, looked up): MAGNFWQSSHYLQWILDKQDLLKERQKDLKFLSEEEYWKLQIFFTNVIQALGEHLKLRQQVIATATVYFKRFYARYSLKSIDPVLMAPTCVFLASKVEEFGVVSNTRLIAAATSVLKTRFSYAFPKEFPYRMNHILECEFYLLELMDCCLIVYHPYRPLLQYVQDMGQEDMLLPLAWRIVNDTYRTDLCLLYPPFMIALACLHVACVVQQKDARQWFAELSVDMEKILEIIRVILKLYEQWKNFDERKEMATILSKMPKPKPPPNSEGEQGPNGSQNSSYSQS
inactive: [1] -0.198 | filanesib 0.013 | zotarolimus -0.026 | idasanutlin -0.156 | alisertib -0.036 | [3] 0.013 | pictilisib 0.079 | [4] 0.051 | crizotinib -0.004 | [5] 0.027 | [6] 0.247 | duvelisib 0.044 | gandotinib -0.088 | [7] 0.018 | ispinesib 0.059
active: doramapimod 0.373

CCM2 isoform 2 (UniProt Q9BSQ5)
inactive: [1] -0.093 | filanesib 0.026 | zotarolimus 0.057 | alisertib -0.04 | [2] 0.154 | [3] 0.056 | lapatinib 0.006 | pictilisib 0.022 | [4] 0.088 | crizotinib -0.022 | [5] -0.016 | [6] 0.003 | duvelisib -0.02 | gandotinib 0.026 | tozasertib 0.132 | [7] -0.067 | doramapimod 0.013 | ispinesib -0.043

C19orf54 (UniProt Q5BKX5)
inactive: [1] -0.025 | filanesib -0.278 | zotarolimus 0.024 | idasanutlin -0.094 | [2] 0.123 | lapatinib -0.125 | pictilisib 0.053 | [4] -0.026 | crizotinib 0.025 | [5] 0.182 | [6] 0.127 | duvelisib 0.072 | gandotinib -0.073 | tozasertib 0.006 | [7] 0.032 | doramapimod -0.061 | ispinesib -0.091

CIR1 (UniProt Q86X95)
inactive: [1] -0.022 | filanesib 0.247 | zotarolimus -0.064 | idasanutlin 0.161 | alisertib -0.081 | [2] -0.019 | [3] -0.024 | lapatinib 0.078 | pictilisib -0.365 | [4] -0.039 | crizotinib 0.03 | [5] -0.187 | duvelisib -0.114 | gandotinib 0.295 | tozasertib 0 | [7] 0.015 | doramapimod 0.092 | ispinesib -0.063
active: [6] 0.544

CEP128 (UniProt Q6ZU80)
Chain of UniProt Q6ZU80 (Q6ZU80 whole entry, looked up): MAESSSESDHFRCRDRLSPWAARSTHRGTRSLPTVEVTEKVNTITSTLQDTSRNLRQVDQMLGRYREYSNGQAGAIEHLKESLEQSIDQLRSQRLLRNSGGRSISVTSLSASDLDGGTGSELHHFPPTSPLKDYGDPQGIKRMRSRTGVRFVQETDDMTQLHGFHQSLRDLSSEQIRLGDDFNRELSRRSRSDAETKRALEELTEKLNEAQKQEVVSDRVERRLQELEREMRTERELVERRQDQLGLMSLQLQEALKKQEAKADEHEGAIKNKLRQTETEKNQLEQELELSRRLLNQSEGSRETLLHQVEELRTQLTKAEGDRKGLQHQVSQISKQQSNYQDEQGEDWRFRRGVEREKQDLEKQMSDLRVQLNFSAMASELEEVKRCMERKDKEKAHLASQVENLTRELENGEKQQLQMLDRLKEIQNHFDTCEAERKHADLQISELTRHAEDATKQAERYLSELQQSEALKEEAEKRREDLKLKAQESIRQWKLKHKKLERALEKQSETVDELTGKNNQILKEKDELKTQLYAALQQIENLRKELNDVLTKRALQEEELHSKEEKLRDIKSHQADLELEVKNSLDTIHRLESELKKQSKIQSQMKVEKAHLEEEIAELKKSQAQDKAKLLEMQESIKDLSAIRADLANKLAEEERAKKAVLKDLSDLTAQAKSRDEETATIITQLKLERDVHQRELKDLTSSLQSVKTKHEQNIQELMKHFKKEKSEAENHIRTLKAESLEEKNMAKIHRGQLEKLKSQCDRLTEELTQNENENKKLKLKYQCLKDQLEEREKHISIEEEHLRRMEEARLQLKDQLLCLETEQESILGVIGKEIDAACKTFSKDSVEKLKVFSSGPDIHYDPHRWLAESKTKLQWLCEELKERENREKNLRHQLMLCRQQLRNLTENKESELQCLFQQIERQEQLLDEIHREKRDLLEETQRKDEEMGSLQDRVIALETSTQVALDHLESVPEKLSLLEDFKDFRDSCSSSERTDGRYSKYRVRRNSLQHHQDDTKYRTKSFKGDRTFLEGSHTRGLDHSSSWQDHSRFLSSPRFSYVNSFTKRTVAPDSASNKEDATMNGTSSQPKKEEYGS
inactive: [1] -0.269 | filanesib 0.031 | zotarolimus -0.101 | idasanutlin -0.103 | [2] 0.076 | [3] -0.381 | lapatinib -0.198 | [4] 0.093 | crizotinib 0.056 | [6] 0.157 | duvelisib 0.183 | tozasertib 0.041 | [7] -0.07 | doramapimod 0.102
active: alisertib 0.677

CSNK1A1 (UniProt P48729)
Chain of UniProt P48729 (P48729 whole entry, looked up): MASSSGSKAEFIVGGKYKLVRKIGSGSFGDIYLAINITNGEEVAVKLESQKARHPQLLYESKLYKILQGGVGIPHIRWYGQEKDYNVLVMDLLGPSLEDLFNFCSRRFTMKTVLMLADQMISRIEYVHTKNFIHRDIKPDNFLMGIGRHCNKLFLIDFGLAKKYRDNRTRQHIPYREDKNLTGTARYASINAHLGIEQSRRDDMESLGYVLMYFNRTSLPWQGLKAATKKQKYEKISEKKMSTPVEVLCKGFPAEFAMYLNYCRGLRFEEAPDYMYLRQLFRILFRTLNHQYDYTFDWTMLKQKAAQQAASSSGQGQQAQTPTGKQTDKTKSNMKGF
inactive: [1] 0.147 | filanesib 0.08 | zotarolimus 0.024 | idasanutlin 0.094 | [2] -0.214 | gefitinib -0.106 | [3] -0.036 | lapatinib 0.019 | pictilisib 0.024 | [4] -0.093 | crizotinib -0.115 | [5] -0.114 | [6] -0.073 | duvelisib -0.04 | gandotinib 0.014 | tozasertib -0.034 | [7] 0.017 | doramapimod 0.024 | ispinesib -0.125

CEMIP2 (UniProt Q9UHN6)
Chain of UniProt Q9UHN6 (Q9UHN6 whole entry, looked up): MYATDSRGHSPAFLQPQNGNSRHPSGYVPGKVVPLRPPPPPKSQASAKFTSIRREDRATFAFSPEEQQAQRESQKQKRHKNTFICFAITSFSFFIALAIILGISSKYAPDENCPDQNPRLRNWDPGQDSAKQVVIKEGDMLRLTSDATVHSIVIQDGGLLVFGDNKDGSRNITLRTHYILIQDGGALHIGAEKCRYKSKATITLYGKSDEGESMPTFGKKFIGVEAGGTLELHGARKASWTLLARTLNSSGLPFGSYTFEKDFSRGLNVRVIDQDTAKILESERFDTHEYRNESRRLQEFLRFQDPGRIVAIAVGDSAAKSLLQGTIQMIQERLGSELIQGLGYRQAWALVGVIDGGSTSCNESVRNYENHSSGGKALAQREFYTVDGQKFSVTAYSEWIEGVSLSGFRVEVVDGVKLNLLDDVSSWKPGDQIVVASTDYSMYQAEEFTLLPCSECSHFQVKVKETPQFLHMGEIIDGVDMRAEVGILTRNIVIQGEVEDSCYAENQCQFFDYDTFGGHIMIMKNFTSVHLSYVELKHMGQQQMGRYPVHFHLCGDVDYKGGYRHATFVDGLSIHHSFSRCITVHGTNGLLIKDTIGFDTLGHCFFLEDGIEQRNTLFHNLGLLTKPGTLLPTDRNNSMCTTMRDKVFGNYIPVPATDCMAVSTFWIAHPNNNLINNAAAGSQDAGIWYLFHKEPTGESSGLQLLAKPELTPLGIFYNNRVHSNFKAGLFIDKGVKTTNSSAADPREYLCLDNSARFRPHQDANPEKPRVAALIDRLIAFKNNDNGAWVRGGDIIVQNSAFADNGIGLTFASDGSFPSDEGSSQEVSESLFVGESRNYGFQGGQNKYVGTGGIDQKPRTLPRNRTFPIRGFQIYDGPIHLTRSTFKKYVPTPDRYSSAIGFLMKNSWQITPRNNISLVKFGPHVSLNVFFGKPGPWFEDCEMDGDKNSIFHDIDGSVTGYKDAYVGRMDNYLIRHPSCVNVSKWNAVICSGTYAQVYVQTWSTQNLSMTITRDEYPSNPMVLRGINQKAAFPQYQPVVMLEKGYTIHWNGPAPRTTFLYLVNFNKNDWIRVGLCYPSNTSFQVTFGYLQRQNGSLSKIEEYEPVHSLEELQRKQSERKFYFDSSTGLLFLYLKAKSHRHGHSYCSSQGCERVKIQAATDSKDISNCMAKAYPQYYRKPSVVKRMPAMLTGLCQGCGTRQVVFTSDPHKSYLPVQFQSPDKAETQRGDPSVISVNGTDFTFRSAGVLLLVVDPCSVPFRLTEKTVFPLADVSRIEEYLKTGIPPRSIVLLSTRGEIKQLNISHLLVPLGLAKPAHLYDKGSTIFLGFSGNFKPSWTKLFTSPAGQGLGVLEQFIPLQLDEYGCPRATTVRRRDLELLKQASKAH
inactive: [1] -0.018 | zotarolimus 0.008 | idasanutlin 0.021 | alisertib 0.202 | [2] 0.121 | gefitinib 0.072 | [3] 0.135 | lapatinib 0.026 | pictilisib 0.097 | crizotinib 0.075 | [5] 0.023 | [6] 0.03 | duvelisib 0.037 | gandotinib -0.129 | tozasertib 0 | [7] -0.136 | doramapimod -0.144 | ispinesib -0.148

CCDC167 (UniProt Q9P0B6)
Chain of UniProt Q9P0B6 (Q9P0B6 whole entry, looked up): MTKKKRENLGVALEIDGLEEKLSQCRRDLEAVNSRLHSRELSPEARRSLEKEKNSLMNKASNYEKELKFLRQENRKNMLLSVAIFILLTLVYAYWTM
inactive: [1] -0.054 | filanesib -0.024 | zotarolimus -0.027 | alisertib -0.068 | [2] -0.148 | gefitinib -0.021 | [3] -0.105 | lapatinib 0.016 | pictilisib 0.047 | [4] -0.08 | crizotinib 0.025 | [5] 0.071 | [6] 0.135 | duvelisib 0.263 | gandotinib 0.181 | tozasertib -0.121 | [7] -0.214 | doramapimod 0.034
active: ispinesib -0.344
